Our source for the growth values is PubChem BioAssay (NCI).

SMILES strings stand for the structures. Compounds without any hit were thinned out: in the full panel of roughly 83,000, 20% have a hit.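 How to read the values: 0–100, growth inhibition (40 = 60% inhibited); 0, no net growth; -100 to 0, cell death (-40 = 40% of starting cells died; -100 = all dead).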 Active and inactive are the calls of the source. Rule for the calls: active = growth percent below 10; inactive = the rest.

In this assay the test system is HT29 colon. The assay can be described thus: NCI-60 one-dose screen, 48 h (100 = growth as untreated, 0 = no growth, -100 = all killed). Particulars: 10 µM unless noted.
Consider `O=C(Nc1ccc(Oc2ccc(Nc3nc4ccccc4s3)cc2)cc1)Nc1ccc(Cl)c(C(F)(F)F)c1`, for which the growth is -10.9% (active).
As for `C[C@]12CCc3nc(Nc4ccc(O)cc4)sc3C1=CC[C@@H]1[C@@H]2CC[C@]2(C)/C(=N/NC(N)=S)CC[C@@H]12`, the figure is -47.6% (active); as for `Cc1cc(N=Nc2ccc(-c3ccc(N=Nc4ccc(O)c(C(=O)O)c4)cc3)cc2)c(N)c(N=Nc2ccc(C(=O)O)cc2)c1N`, 76.6% (inactive).
Turning to `c1ccc2c(c1)cnc1ccccc12`, the growth is 94.6% (inactive).
Consider `Cc1cc(C)c2c(n1)sc1c(Nc3ccc(OCc4ccccc4)cc3)ncnc12`, for which the growth is 103% (inactive).
As for `COc1ccc2[nH]c(C(=O)OCc3ccc4cccc(O)c4n3)cc2c1`, the growth was -73.1% (active).
As for `Cc1ccc2oc(=O)cc(-c3nc4ccc([N+](=O)[O-])cc4[nH]3)c2c1`, the figure is 70.9% (inactive); as for `Cc1nc2ccc(Nc3nc(Cl)nc(N4CCOCC4)n3)cc2n1Cc1ccccc1`, 96% (inactive).
On to `CC(=O)c1c(O)c(C)c(O)c2c1OC1=CC(=O)/C(=C(/C)N)C(=O)C12C` (stereo not given), for which the growth is 65.1% (inactive).
`O=C(CI)NCCNc1cccc2c(S(=O)(=O)O)cccc12`: the growth is 110% (inactive).
Then `O=c1[nH]cnc2nc[nH]c12`, with 97.9% (inactive); and `CCN(CC)C(Cl)=Nc1ccc(Cl)cc1`, with 97.3% (inactive); and `c1ccc2c(Cc3csc4ccccc34)csc2c1`, with 76.2% (inactive).
As for `COS(=O)(=O)CCN(CCOS(C)(=O)=O)S(C)(=O)=O`, the growth was 85.4% (inactive).
`COc1cc(C2CC(c3cccc(Nc4ccnc5cc(Cl)ccc45)c3)=NN2c2ccccc2)cc(OC)c1OC` (stereo not given): the growth is 59.7% (inactive).
